Bioassay records from PubChem BioAssay.
The list is not random: actives were taken first. Their share in the collection is about 6.5%.
Giardia killer – Giardia lamblia killing; 0.15% of 340,000 active; activity change, % at 7.66 µM, hits read low; Giardia lamblia trophozoite viability; in the data active = activity change below about -80%; inconclusive = between about -30% and that limit;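 also: parasites exposed to compound for two days anaerobically before the ATP read; % is scaled to controls: 0 for no effect and ±100 for the full control effect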
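Media and compound were dispensed first, then trophozoites at 100 cells/well; plates sat 48 hrs at 37 deg C without oxygen before ATP luminescence reagent was added and read after 15-30 min at room temperature.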
TGFb SMAD3 inh – TGF-b pathway inhibition; HepG2 CAGA-GFP TGF-b/SMAD3 reporter, GFP fluorescence, 18 h; TGF-beta stimulated, 500 pg/mL final; Potency, µM (doses to about 46.1 µM), inactives show top-dose activity, negative = inhibition, hits mostly inhibitors; 1.2% of 410,000 active; AID 588855; also: potency is read from the fitted curve at half-maximal effect; % is scaled to controls: 0 for no effect and ±100 for the full control effect; nearly all actives have a fitted effect of over 65% in size
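HEPG2 CAGA-GFP, 1000 cells/well; 2 h settle, 37 C; cpd via pin tool; TGF-b 500 pg/mL final; 18 h, 37 C; GFP imaging ex488/em500-530; %Activity normalised to -TGF-b and +DMSO controls; CRC fit, curve class.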
HT1080NT lethal – kills 2HG-producing HT-1080-NT fibrosarcoma cells. 1.6% of 360,000 active. Potency, µM (series often up to 46.1 µM), inactives show at the highest dose activity, negative = less viability, actives largely listed as cytotoxic. HT-1080-NT fibrosarcoma viability, CellTiter-Glo ATP luminescence, 48 h. AID 686970;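 also: NT is the 2HG producing partner of a matched IDH1 knockdown line; potency is read from the fitted curve at half-maximal effect; 0% = DMSO-treated cells and -100% = media-only wells without cells; nearly all actives have a fitted effect of over 55% in size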
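Luminescent CellTiter-Glo readout after 48 hours of compound exposure at 37 degrees C defined viability of HT-1080-NT cells. Activity was normalized to DMSO wells and cell-free media wells; concentration-response curves were fitted and assigned curve classes.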
IL-1B inflam inh – blocks inflammasome-driven IL-1 beta release | THP-1 LPS/ATP IL-1B secretion, AlphaLISA, 16 h; hits give low values | activity change, % at 57.5 µM | 4.7% of 360,000 active | AID 743279; in the data active = activity change below about -50%; inconclusive = mostly about -30% to -49%; also: % is scaled to controls: 0 for no effect and ±100 for the full control effect
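Secreted IL-1B measured by AlphaLISA bead assay after 16 h compound exposure of THP-1 cells; compounds (final up to 57.5 uM) added 1 h before LPS (250 ng/mL) and ATP (1.25 mM) stimulation; lower signal means less secretion.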
HepG2 viability – HepG2 cytotoxicity, counter-screen for TGF-b inhibitors. HepG2 CAGA-GFP viability, ATP luminescence, 18 h. Potency, µM (highest dose often 46.1 µM), inactives show at the top dose activity change, negative = cytotoxicity, usual class: cytotoxic. 0.76% of 410,000 active; also: potency is read from the fitted curve at half-maximal effect
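CellTiter-Glo luminescence gave cytotoxicity after 18 hours at 37 degrees C. The cells were HepG2 CAGA-GFP in 1% FBS DMEM, stimulated with 500 pg/mL TGF-beta after compound addition. %Activity was normalised to no-cell wells (complete cell-killing) and DMSO (no toxicity), and curves were fitted and classified.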
HT1080 IDH1KD tx – HT-1080 IDH1 knockdown cell toxicity (counter line) | AID 686971 | Potency, µM (series often up to 46.1 µM), inactives show at the highest dose activity, negative = toxicity, usual class: cytotoxic | HT-1080 IDH1 knockdown viability, ATP luminescence, 48 h | 2% of 360,000 active;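 also: potency is read from the fitted curve at half-maximal effect; 0% = DMSO wells and -100% = cell-free medium wells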
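Assay cells: HT-1080 with IDH1 knockdown, 750 per well, RPMI/5% FBS. Exposure: 48 h at 37 °C following 2 h pre-incubation. Read: CellTiter-Glo luminescence; fitted concentration-response, curve class assigned.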
* marks the source's active call; other numbers are inactive results; u = inconclusive; x = no result shown. Unless noted, calls follow the shape of the dose curve; as a rule, active = well fitted curve in the direction sought with a large enough effect; inconclusive = small, poorly fitted or top-dose-only effect, or another doubt; inactive = no such curve, though single readings can be large; an effect the other way counts as inactive or inconclusive.

SMILES | Giardia killer | TGFb SMAD3 inh | HT1080NT lethal | IL-1B inflam inh | HepG2 viability | HT1080 IDH1KD tx
O=C(N/N=C/c1ccc(Br)s1)c1ccco1 | 3.9 | 3.4% | -11.2% | -17.3 | -25.8% | -3.9%
Cc1cc(-c2csc3nc[nH]c(=S)c23)cc(C)c1C | 12.6 | u | 16.4µM* | -8.9 | 9.6% | 14.6µM*
CC(C)(C)n1nnnc1C(c1ccccc1)N1CCCN(Cc2ccc(F)cc2)CC1 (configuration not stated) | x | x | -14.4% | -29.1 | x | 0.2%
O=C(Nc1ccccc1)c1cccc(S(=O)(=O)NCc2ccco2)c1 | 10.2 | -7.9% | 13.9% | -3.9 | -9.2% | -3.3%
CC(=O)c1ccc(NC(=O)CSc2nc3[nH]ncc3c(=O)[nH]2)cc1 | 6.6 | -9.6% | 0.5% | 18.0 | 8.6% | 6.0%
COc1cc2c(cc1NC(=O)Nc1cccc(C)c1)oc1ccccc12 | -13.7 | 0.0% | 1.4% | -8.1 | -22.1% | -6.8%
O=C(COc1ccccc1-c1ccccc1)N/N=C/c1cccc2ccccc12 | u | u | 1.3µM* | 18.1 | -12.7% | 1.03µM*
O=[N+]([O-])c1ccc(N=Nc2ccc(O)cc2O)cc1 | -16.6 | u | 18.4µM* | -92.2* | -33.8% | 5.8µM*
COc1ccc(-c2sc3cc4c(cc3c2C#CC2(N)CCCCC2)OCO4)cc1 | -12.4 | u | u | -20.0 | -107.6% | u
COc1ccc(OC)c(C(=O)/C=C/c2ccccc2C(F)(F)F)c1 | 9.0 | u | u | -109.6* | -99.6% | u
CCCN(CC(=O)Nc1ccccc1C)C(=O)CC(NC(=O)c1ccccc1)c1ccccc1 (configuration not stated) | -8.8 | 11.6% | -10.3% | -1.1 | -2.5% | -8.2%
CCCN(CC(=O)Nc1ccc(F)c(F)c1F)CC(=O)Nc1c(C)n(C)n(-c2ccccc2)c1=O | -1.9 | -3.7% | 3.7% | -6.0 | 3.9% | 9.1%
Cc1ccc(NC(=O)[C@H]2O[C@@H]3OC(C)(C)O[C@@H]3[C@H]3OC(C)(C)O[C@H]32)cc1F | x | -16.8% | x | x | -7.0% | x
CN1CCc2c(sc(NC(=O)c3ccc(S(=O)(=O)N4CCCCCC4)cc3)c2C(N)=O)C1 | -9.5 | -1.4% | 23.1µM* | -96.1* | -20.3% | 20.6µM*
COc1ccc(CN(CC(=O)NC2CCCC2)C(=O)c2csnn2)cc1 | -12.0 | 4.4% | -1.2% | -17.6 | -0.8% | -4.9%
CCCCC(=O)NC(c1ccccc1OC)c1ccc2cccnc2c1O (configuration not stated) | u | u | u | 180.0 | -8.1% | 2.59µM*
O=C(CN1CCN(C(c2ccccc2)c2ccccc2)CC1)NCc1ccccc1 | 12.6 | -0.9% | -12.4% | -26.4 | -4.2% | 0.0%
CCN1CCc2c(sc(NC(=O)c3ccc(S(=O)(=O)N(C)C4CCCCC4)cc3)c2C(N)=O)C1 | x | u | x | x | 11.2µM* | x
O=C1NC(Cc2ccc(O)cc2)c2nc3ccc(F)cc3c(=O)n2-c2cc(Cl)ccc21 (configuration not stated) | -11.0 | -41.3% | 3.8% | 0.0 | 4.0% | -7.6%
C1CCN(c2nc(N3CCCCC3)nc(N3CCNCC3)n2)CC1 | 12.0 | 14.8% | 0.3% | u | 4.0% | -4.3%
CCOC(=O)/C(=C\C=C1/Sc2ccccc2N1CC)C(C)=O | 15.4 | 275.9% | -18.6% | u | -31.1% | -14.5%
CCC(=O)Nc1nnc(SCC(=O)NCc2ccc3c(c2)OCO3)s1 | 4.3 | -9.1% | 1.0% | 0.0 | -29.8% | -1.8%
Nc1nc(N)nc(-c2ccc(Cl)c(Cl)c2)n1 | 5.0 | u | -5.2% | -29.8 | -24.7% | -1.5%
O=[N+]([O-])c1ccc(-c2cnc(SCc3ccccc3Cl)[nH]2)cc1 | -14.0 | -10.3% | u | -7.7 | -32.1% | u
Cc1ccc(-c2cc(-c3ccccc3)nc(N/N=C/c3cccnc3)n2)cc1 | -16.9 | u | u | -17.9 | -11.6% | u
SMILES | Giardia killer | TGFb SMAD3 inh | HT1080NT lethal | IL-1B inflam inh | HepG2 viability | HT1080 IDH1KD tx
c1ccc(COc2ccc(-c3cc4nc(NCCOc5ccccc5)ccn4n3)cc2)cc1 | x | -0.4% | -25.5% | 50.9 | -47.7% | -21.2%
Cc1ccc(C(=O)OCc2nc3ccccc3s2)o1 | 38.6 | 21.3% | 10.4% | 19.7 | 0.1% | 9.6%
Cc1ccc(/C=C/C(=O)NCC2COc3ccccc3O2)o1 (configuration not stated) | u | u | -1.3% | -52.6* | 5.3% | -3.7%
COc1ccc(N2CCN(CC(=O)Nc3cc(C)cc(C)c3)CC2)cc1 | -2.1 | -28.8% | 11.8% | -14.9 | 12.4% | 5.6%
CCN(CC)S(=O)(=O)c1ccc2oc(Nc3ccc4c(c3)OCCO4)nc2c1 | 13.2 | -12.4% | -29.7% | 20.7 | -17.9% | u
Cn1cnnc1SCCOc1ccc(Cl)cc1 | -2.1 | -2.2% | -1.3% | -80.0* | -18.3% | -1.8%
COC1=C(Nc2ccc(C)cc2)C(=O)c2ccccc2C1=O | -7.6 | u | -19.7% | -76.5* | -89.3% | -15.0%
O=C(NCC1CCN(Cc2cccc(Cl)c2)CC1)Nc1ccc(Cl)cc1 | -6.3 | u | u | -61.4* | -85.6% | u
CSC1=NC(C(Cl)(Cl)Cl)N=C(c2ccc(C)cc2)N1 (configuration not stated) | -2.9 | u | 0.366µM* | 29.6 | 8.7% | 0.651µM*
COC(=O)C(C)n1nc(C)n(-c2ccc(C)cc2)c1=O (configuration not stated) | 1.4 | 3.5% | -4.8% | 0.2 | -2.1% | 4.4%
O=C(NCC1CCN(Cc2ccccc2F)CC1)Nc1cccc(Br)c1 | -10.4 | u | u | -84.0* | -23.8% | u
COc1cccc(C(=O)NCCCNC(=O)c2cccc(OC)c2)c1 | 10.7 | 4.5% | -1.2% | 29.9 | 5.9% | 3.5%
CC(C)C[C@H](NC(=O)N1CCn2c1nc1ccccc12)C(=O)NCc1ccccc1 | 6.2 | u | -10.8% | -11.8 | -12.3% | -6.7%
COc1ccc(S(=O)(=O)N2CCC(C(=O)NCC3CCCO3)CC2)cc1OC (configuration not stated) | 11.3 | -4.7% | 11.3% | 14.3 | 1.3% | 21.9%
C#CCN(Cc1ccccc1)S(=O)(=O)C=C | 14.2 | u | -28.2% | -65.1* | 3.1% | -14.2%
COc1ccc2c(c1)c1c(c(=O)n(-c3ccccc3)c(=O)n1CC(=O)NCc1ccc(C)cc1)n2C | x | -10.5% | x | x | -12.4% | x
COc1cccc(CNC(=O)COC(=O)c2nc(Cl)c(Cl)c(Cl)c2Cl)c1 | -7.2 | u | u | -100.6* | -22.6% | -27.9%
COc1cccc(/C=C/C(=O)c2c(O)cc(C)oc2=O)c1O | -2.3 | -2.7% | -12.5% | -80.7* | -24.4% | -12.2%
O=C(COC(=O)c1cccc(S(=O)(=O)N2CCN(c3ccccc3)CC2)c1)NCc1ccco1 | -10.2 | -1.0% | 5.0% | 0.0 | 4.2% | 6.0%
